Rows were chosen to be rich in hits. Some 5.5% of all compounds tested hit in one or more screens of this group.
MBNL1-CUG inh: blocks human MBNL1 binding to CUG repeat RNA | Q9NR56 | TR-FRET MBNL1-His/biotin-(CUG)12 binding, 665/545 ratio | Potency, µM (series often up to 57.5 µM), for inactives: at the highest dose activity change, negative = inhibition, hits mostly inhibitors | 280,000 compounds, 0.036% hits | AID 2675; active = well fitted inhibition curve with a large enough effect in the signal ratio, with a control signal flat, not every such curve was filed as active; inconclusive = small, poorly fitted or top-dose-only effect, or effect the other way, or a change in a side signal; inactive = no such curve, though single readings can be large or run the other way; the % refers to the signal ratio; note: potency is the fitted concentration of half-maximal effect; % is set by controls: 0 for no effect and ±100 for the full control effect
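TR-FRET between His-tagged MBNL1 and biotin-(CUG)12 RNA, detected with Tb anti-His antibody (0.055 ng/ul) and streptavidin-XL665 (5 nM), 60 min at room temperature. Compounds titrated 92 nM to 58 uM; 665/545 nm ratio normalized to buffer and complex controls.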
Six1-Eya2 blk: blocks human Six1 binding to Eya2. Q15475+O00167. AlphaScreen GST-Six1/His-Eya2 binding, biochemical; active compounds read low. activity change, % (no concentration beside the values). 360,000 compounds, 0.56% hits. AID 651725; in the data active = activity change below about -65%; inconclusive = mostly about -30% to -63%; note: % is set by controls: 0 for no effect and ±100 for the full control effect
Target sequence (O00167 whole entry, looked up): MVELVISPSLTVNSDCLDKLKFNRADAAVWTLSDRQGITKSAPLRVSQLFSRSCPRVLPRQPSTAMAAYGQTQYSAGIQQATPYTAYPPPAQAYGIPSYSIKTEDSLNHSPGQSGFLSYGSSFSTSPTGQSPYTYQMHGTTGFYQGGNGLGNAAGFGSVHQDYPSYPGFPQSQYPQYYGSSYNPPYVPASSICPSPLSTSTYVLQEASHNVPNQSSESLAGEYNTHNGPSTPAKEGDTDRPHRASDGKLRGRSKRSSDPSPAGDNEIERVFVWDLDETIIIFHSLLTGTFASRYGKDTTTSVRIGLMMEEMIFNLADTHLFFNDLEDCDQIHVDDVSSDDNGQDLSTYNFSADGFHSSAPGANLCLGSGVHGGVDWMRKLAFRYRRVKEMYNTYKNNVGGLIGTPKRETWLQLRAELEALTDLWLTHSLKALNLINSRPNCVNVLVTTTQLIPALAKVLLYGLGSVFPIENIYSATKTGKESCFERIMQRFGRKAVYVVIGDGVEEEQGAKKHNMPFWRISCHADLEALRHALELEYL
Target sequence (Q15475 whole entry, looked up): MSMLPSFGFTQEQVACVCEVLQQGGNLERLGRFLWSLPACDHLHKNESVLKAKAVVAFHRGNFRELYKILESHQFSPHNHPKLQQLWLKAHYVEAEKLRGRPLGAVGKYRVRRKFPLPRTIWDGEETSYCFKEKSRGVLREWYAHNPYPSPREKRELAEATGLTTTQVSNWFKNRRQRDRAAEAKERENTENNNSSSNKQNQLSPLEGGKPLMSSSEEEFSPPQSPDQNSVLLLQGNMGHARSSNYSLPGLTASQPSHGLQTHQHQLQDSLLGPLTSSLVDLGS
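Six1/Eya2 binding was read as AlphaScreen signal after compounds were pinned into GST-Six1 plus His-tagged Eya2 (5X stock 250/500 nM) in pH 8.0 Tris/NaCl/TCEP buffer, beads added, then incubated 1 h, 37 C, dark.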
RORgamma inh: inhibitors of mouse ROR gamma transcriptional activity; P51450; Potency, µM (highest dose often 53.6 µM), for the others: at the highest dose activity change, negative = inhibition, hits mostly inhibitors; AID 2551; Drosophila S2 Gal4-RORgamma UAS-luciferase reporter, 20 h; 310,000 compounds, 5.4% hits; note: potency is the fitted concentration of half-maximal effect; % is set by controls: 0 for no effect and ±100 for the full control effect; nearly all actives have a fitted effect of over 60% in size
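ROR gamma transcriptional activity was tracked as Gal4-UAS luciferase output in stably transfected Drosophila Schneider cells, with compound added 1 hr before 700 uM copper sulfate induction and a 20 hr ambient-temperature incubation.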
CBFb RUNX1 block: CBF-beta/RUNX1 interaction disruption. Q01196+Q13951. AlphaScreen CBFb-His/RUNX1-biotin binding, biochemical. Potency, µM (top dose mostly 59.8 µM), inactives show at the top dose activity, negative = inhibition, most hits filed as inhibitors. 230,000 tested, under 10 active. AID 1477; note: % of control where 0% means no effect
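CBFb-His/RUNX1-biotin, 30 nM each, preincubated 20 min RT; compound 15 min RT; Ni + streptavidin beads 50 ng each, 90 min RT; AlphaScreen read.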
Gal4-VP16 FLuc: counter-screen for ROR gamma inhibitors: Gal4-VP16 reporter; Drosophila S2 Gal4-VP16 UAS-luciferase, luminescence, 20 h; Potency, µM (titrated, usually from 53.6 µM), inactives show at the top dose activity, negative = inhibition, usual class: inhibitors; 310,000 compounds, 3.5% hits; AID 2546;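 note: Gal4-VP16 expression switched on by copper sulfate through the metallothionein promoter; potency is the fitted concentration of half-maximal effect; % is set by controls: 0 for no effect and ±100 for the full control effect; nearly all actives have a fitted effect of over 50% in size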
CtBP-E1A inh: blocks the CtBP interaction with E1A; 340,000 compounds, 0.49% hits; activity change, % (no concentration beside the values); AID 651724; AlphaScreen GST-E1A/His-CtBP binding, 1536-well; active compounds read low; in the data active = activity change below about -65%; inconclusive = mostly about -30% to -63%; note: % is set by controls: 0 for no effect and ±100 for the full control effect
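AlphaScreen with 125 nM GST-E1A and 125 nM His-CtBP (5X stocks) in Tris pH 8.0, 300 mM NaCl, BSA, Tween 20, TCEP. Compounds preincubated 2 h at 37 deg C, then glutathione donor/nickel acceptor beads added for 1 h at 37 deg C in dark.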
An asterisk follows results filed as active; [ ] = dose if it differs, or a comment. Unless noted, calls come from the whole dose curve; as a rule, active = well fitted curve in the direction sought with a large enough effect; inconclusive = small, poorly fitted or top-dose-only effect, or another doubt; inactive = no such curve, though single readings can be large; an effect the other way counts as inactive or inconclusive.

Screening Cc1ncc(N=Nc2ccccc2Cl)c(-c2ccccc2)n1 returned MBNL1-CUG inh inconclusive, Six1-Eya2 blk -69*, RORgamma inh 3%, Gal4-VP16 FLuc -6% and CtBP-E1A inh -66*.
`Cc1cccc(NC(=O)N2CCC(c3nc4ccccc4o3)CC2)c1` gave MBNL1-CUG inh 11%, Six1-Eya2 blk 0, RORgamma inh 27%, CBFb RUNX1 block 2%, Gal4-VP16 FLuc 5% and CtBP-E1A inh 4.
Screening Cc1ccc(Nc2c([N+](=O)[O-])ccc3c2=NC2(CCCCC2)N=3)cc1 returned MBNL1-CUG inh inconclusive, Six1-Eya2 blk inconclusive, RORgamma inh 7.9µM*, CBFb RUNX1 block -27%, Gal4-VP16 FLuc -16% and CtBP-E1A inh -27.
`CCN(CC(=O)Nc1ccccc1Br)Cc1nc2ccccc2c(=O)[nH]1` gave MBNL1-CUG inh 0%, Six1-Eya2 blk 2, RORgamma inh 11µM*, CBFb RUNX1 block -8%, Gal4-VP16 FLuc inconclusive and CtBP-E1A inh 0.
`Clc1ccc(/C=N/Nc2nc(Cl)nc3ccccc23)cc1` gave MBNL1-CUG inh 5%, Six1-Eya2 blk inconclusive, RORgamma inh -22%, CBFb RUNX1 block -7%, Gal4-VP16 FLuc inconclusive and CtBP-E1A inh inconclusive.
Screening Cc1ccc(OCCCc2c(C)n[nH]c2C)cc1 returned MBNL1-CUG inh 0%, Six1-Eya2 blk 1, RORgamma inh 11µM*, CBFb RUNX1 block -3%, Gal4-VP16 FLuc inconclusive and CtBP-E1A inh 5.
For COc1c2c(cc3c1C(CC(O)Cc1ccccc1)N(C)CC3)OCO2 (configuration not stated) the results were MBNL1-CUG inh -2%, Six1-Eya2 blk -8, RORgamma inh 36%, Gal4-VP16 FLuc 3% and CtBP-E1A inh -5.
C=CCN(CC=C)S(=O)(=O)c1ccc(NC(=S)NC(=O)/C=C/c2ccccc2)cc1 was read as MBNL1-CUG inh 3%, Six1-Eya2 blk 19, RORgamma inh 2.5µM*, CBFb RUNX1 block -4%, Gal4-VP16 FLuc -20% and CtBP-E1A inh 0.
For OC(COc1ccccc1)Cn1c2ccccc2c2ccccc21 (configuration not stated) the results were Six1-Eya2 blk 1, RORgamma inh -31%, CBFb RUNX1 block -13%, Gal4-VP16 FLuc inconclusive and CtBP-E1A inh 5.
Cn1nc(-c2ccc(N3CCOCC3)c(NS(=O)(=O)c3ccc(Cl)cc3)c2)c2ccccc2c1=O was read as MBNL1-CUG inh 10%, Six1-Eya2 blk 2, RORgamma inh 10µM*, CBFb RUNX1 block -3%, Gal4-VP16 FLuc -8% and CtBP-E1A inh 2.
Cc1cc(C)nc(-n2nc(C)cc2NC(=O)CNC2CCCCC2)n1 was read as MBNL1-CUG inh -9%, Six1-Eya2 blk -3, RORgamma inh 2.5µM*, CBFb RUNX1 block 3%, Gal4-VP16 FLuc 6.3µM* and CtBP-E1A inh -1.
O=C(N/N=C1/C[C@@H](O)[C@@H](O)[C@@H]2[C@@H]3C(=O)N(Cc4ccc5c(c4)OCO5)C(=O)[C@H]3CC[C@@H]12)OCc1ccccc1 was read as RORgamma inh 11%[10 µM], CBFb RUNX1 block 14%[13.1 µM] and Gal4-VP16 FLuc -11%[10 µM].
Screening COc1ccc(NS(=O)(=O)c2cccc(C(=O)N3CCN(c4ccccc4O)CC3)c2)cc1 returned Six1-Eya2 blk -3 and CtBP-E1A inh -3.
Screening CC(C)(C)c1cc(NCc2ccccn2)n2ncc(-c3ccccc3)c2n1 returned MBNL1-CUG inh 2%, Six1-Eya2 blk 28, RORgamma inh 0.45µM*, CBFb RUNX1 block 12%, Gal4-VP16 FLuc 1.4µM* and CtBP-E1A inh 19.
CC1(C)C(=O)C(c2ccccc2)=C2CN3C(=O)N(CCc4ccccc4)C(=O)C3(Cc3ccc(C(F)(F)F)cc3)C=C21 (configuration not stated) was read as RORgamma inh 1%, CBFb RUNX1 block 7% and Gal4-VP16 FLuc -6%.
CC1CN(CN2C(=O)c3ccccc3C2=O)CC(C)O1 (configuration not stated) was read as MBNL1-CUG inh 1%, Six1-Eya2 blk 3, RORgamma inh 37%, CBFb RUNX1 block 8%, Gal4-VP16 FLuc 13µM* and CtBP-E1A inh 5.

Compound activity (PubChem BioAssay)
